# From PubChem BioAssay (Tox21)
# “And” between values parts separate entries of the source, which are not always exact repeats. Identical values can stand only once. Records with an inconclusive call do not appear. Entries that show only a call come without a potency. Values without a mark were called inactive. The source made the active and inactive calls. Calls come from the whole dose curve; as a rule, active = well fitted cell-killing curve with a large enough effect in the repeat runs; inconclusive = weak or mixed curves, or effect the other way; inactive = flat fitted curve, though single readings scatter.
# Assay: qHTS assay to identify small molecule antagonists of the constitutive androstane receptor (CAR) signaling pathway - cell viability counter screen (AID 1224837); note: nearly all actives have a fitted effect of over 45% in size
# Conditions: HepG2-CYP2B6-hCAR viability, CellTiter-Fluor, 23 h, co-treated with 50 nM CITCO; series mostly up to 92.4 µM; activity change, negative = cytotoxicity: at the top concentration
# Source text: National Center for Advancing Translational Sciences [NCATS]
# NIH Chemical Genomics Center [NCGC]
# U.S. Environmental Protection Agency [EPA]
# National Institutes of Environmental Health Sciences [NIEHS]
# National Toxicology Program [NTP]
# U.S. Food and Drug Administration [FDA]
# The constitutive androstane receptor (CAR) is a nuclear receptor which regulates multiple drug metabolizing enzymes (DMEs) and transporters. Activating CAR will generally increase the transcription and subsequent translation of CYP2B6 and CYP3A4. These two DMEs represent about 50% of the drug metabolizing potential in the body. When CAR is deactivated, the metabolizing potential in the body will decrease, subsequently increasing the toxicity in the body or lowering the therapeutic potential of a pro-drug. Recently, there have also been studies performed indicating CARs role in energy metabolism and cancer therapy. Therefore, inhibiting CARs activity could have a potential effect on diabetes and cancer. Identifying environmental toxins and compounds which modulate CAR, through the use of the Tox21 10K compound collection, will be an important step in determining the toxicity and potential therapeutic effects these factors will have on the human body. To differentiate true CAR antagonists from cytotoxic substances, the assay is multiplexed with a cell viability assay.
# Tox21 Assay Protocol Summary:
# A double-stable (hCAR and CYP2B6-2.2kb) transfected cell line, derived from human hepatoma (HepG2) cells, was utilized for the duration of the quantitative high-throughput screens. The HepG2-CYP2B6-hCAR cells were dispensed at 2500 cells/4 uL/well in 1536-well white solid bottom plates using a Multidrop Combi. After the assay plates were incubated at 37 C/5% CO2 for 4 hrs, 23 nL of compounds at 15 concentrations (from 5-48 columns) or positive control (from 1 to 4 columns) were transferred to the assay plates using a Pintool station. One uL of CITCO (final concentration = 50 nM) was added, using a Flying Reagent Dispenser, inside each well. After a 23 hr incubation period at 37 C/5% CO2, 1 uL of CellTiter-Fluor reagent was added into each well of the assay plates using a Flying Reagent Dispenser. The fluorescence intensity in the plates was then measured using a ViewLux plate reader.
# Potency is the fitted concentration of half-maximal effect.
SMILES,Potency,"activity change, negative = cytotoxicity"
CC(O)CCO (stereo not given),inactive,
ClC1C(Cl)C(Cl)C(Cl)C(Cl)C1Cl (stereo not given),inactive,
Nn1cnnc1,inactive,
C1=Cc2cccc3cccc1c23,inactive,
O=[N+]([O-])c1ccc(O)c([N+](=O)[O-])c1,30.8 µM (active),
Nc1ccc(Cl)c(Cl)c1,inactive,
CCCCN(CC)c1c([N+](=O)[O-])cc(C(F)(F)F)cc1[N+](=O)[O-],inactive,
c1ccc(N=Nc2ccccc2)cc1,inactive,
CCN(CC)C(=O)/C(Cl)=C(\C)OP(=O)(OC)OC,inactive,
Cc1ccccc1[N+](=O)[O-],inactive,
COc1ccc(C(CN(C)C)C2(O)CCCCC2)cc1 (stereo not given),inactive,
Nc1c(Cl)cc([N+](=O)[O-])cc1Cl,inactive,
S=C1NCCN1,inactive,
CC(C)NC(C)C,inactive,
COP(=S)(OC)Oc1ccc([N+](=O)[O-])cc1,inactive,
CCOc1cc(Oc2ccc(C(F)(F)F)cc2Cl)ccc1[N+](=O)[O-],inactive,
c1ccc(NNc2ccccc2)cc1,inactive,
CCC(CC)Nc1c([N+](=O)[O-])cc(C)c(C)c1[N+](=O)[O-],inactive,
Cc1ccc(N)c(N)c1,inactive,
CCCCC(CC)COC(=O)Cl (stereo not given),inactive,

SMILES,Potency,"activity change, negative = cytotoxicity"
CC(C)(C)c1ccccc1O,inactive,
CCCCNC(=O)n1c(NC(=O)OC)nc2ccccc21,inactive,
CN(C)c1ccc(C(=O)c2ccc(N(C)C)cc2)cc1,,-15.3%
O=C(O)CC[N+](=O)[O-],inactive,
O=C(NC(=O)c1c(F)cccc1F)Nc1ccc(Cl)cc1,inactive,
CC(C)c1ccc(CO)cc1,inactive,
CCOCN(C(=O)CCl)c1c(C)cccc1CC,,-11.6%
Oc1ccc(-c2ccccc2)cc1,inactive,
O=[N+]([O-])c1c(Cl)c(Cl)c(Cl)c(Cl)c1Cl,inactive,
O=C(CCl)c1ccccc1,inactive,
CC(C)=CC1C(C(=O)OCc2coc(Cc3ccccc3)c2)C1(C)C (stereo not given),inactive,
C=C(C)[C@H]1Cc2c(ccc3c2O[C@@H]2COc4cc(OC)c(OC)cc4[C@@H]2C3=O)O1,1.96 µM (active) and 770 nM (active) and 531 nM (active),
NC(=S)Nc1ccccc1,,-5.99%
COc1ccc(C=O)cc1,inactive,
Clc1nc(Cl)nc(Cl)n1,inactive,
c1ccc(P(c2ccccc2)c2ccccc2)cc1,inactive,
CCOC(=S)S,32.6 µM (active),
O=S(=O)(Oc1ccc(Cl)cc1)c1ccc(Cl)cc1,inactive,
CC(C)C(=O)OCC(C)(C)C(OC(=O)C(C)C)C(C)C (stereo not given),inactive,
NNC(=S)NN,inactive,
